The nature of assay [1]: antimalarial activity against Dd2 strain (AID 2302;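 active = growth inhibition above 50% at the single 2 µM test dose, taken to imply half-maximal potency below 2 µM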;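 note: 0% = DMSO untreated growth and 100% = chloroquine plus artemisinin killed control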). Particulars: P. falciparum Dd2 in RBCs, LDH growth readout, 72 h; at 2 µM; stronger effect = higher value.
Assay [2] can be described thus: human hepatoma cell viability loss – ATP luminescence, cytotoxicity control for P. falciparum antimalarial project, primary screen (AID 2303;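 active = inhibition above 50%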;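 note: 0% = DMSO wells and 100% = digitonin-killed cells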). Particulars: HepG2 viability, 24-48 h, at 10 µM, stronger effect = higher value.
The target of assay [3] is L-lactate dehydrogenase (Plasmodium falciparum (isolate CDC / Honduras)) (UniProt Q27743). The assay can be described thus: PfLDH activity inhibition – cell lysate, 3D7 strain, counter-screen for P. falciparum growth inhibition project (AID 2304).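 Note: 0% = vehicle and 100% = reference inhibitor.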 Particulars: P. falciparum 3D7 crude extract, LDH APAD/NBT absorbance; at 2 µM; stronger effect = higher value. Background: The purpose of a counterscreen is to sort out artefacts and off-target activity.
Sequence of L-lactate dehydrogenase (Plasmodium falciparum (isolate CDC / Honduras)) (Q27743 whole entry, looked up): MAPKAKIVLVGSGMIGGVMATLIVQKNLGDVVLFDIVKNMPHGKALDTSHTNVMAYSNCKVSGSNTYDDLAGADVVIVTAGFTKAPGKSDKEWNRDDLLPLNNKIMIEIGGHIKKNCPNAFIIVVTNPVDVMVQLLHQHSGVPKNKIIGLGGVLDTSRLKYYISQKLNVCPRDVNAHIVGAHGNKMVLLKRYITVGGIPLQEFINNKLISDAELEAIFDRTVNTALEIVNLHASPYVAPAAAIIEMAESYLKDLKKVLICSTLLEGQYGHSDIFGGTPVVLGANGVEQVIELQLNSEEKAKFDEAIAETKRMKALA

A short description of assay [4]: inhibition of 3D7 malaria parasite growth – strain 3D7 (AID 2306).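 Note: 0% = DMSO wells and 100% = chloroquine plus artemisinin control wells.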 Particulars: P. falciparum 3D7 erythrocytic growth, LDH absorbance, 72 h; at 2 µM; stronger effect = higher value.
The target of assay [5] is Calcium-dependent protein kinase 1 (Plasmodium falciparum (isolate 3D7)) (UniProt P62344). Put plainly: PfCDPK1 kinase inhibitors, biochemical, TCAMS library (AID 1159585; cut-off not given, nearly all actives have IC50 up to about 0.98 µM;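 note: inhibitors leave more ATP so luminescence rises with inhibition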). Particulars: recombinant PfCDPK1, Kinase-Glo ATP depletion luminescence. For orientation: In Kinase-Glo more light means more ATP remaining.
Sequence of Calcium-dependent protein kinase 1 (Plasmodium falciparum (isolate 3D7)) (P62344 whole entry, looked up): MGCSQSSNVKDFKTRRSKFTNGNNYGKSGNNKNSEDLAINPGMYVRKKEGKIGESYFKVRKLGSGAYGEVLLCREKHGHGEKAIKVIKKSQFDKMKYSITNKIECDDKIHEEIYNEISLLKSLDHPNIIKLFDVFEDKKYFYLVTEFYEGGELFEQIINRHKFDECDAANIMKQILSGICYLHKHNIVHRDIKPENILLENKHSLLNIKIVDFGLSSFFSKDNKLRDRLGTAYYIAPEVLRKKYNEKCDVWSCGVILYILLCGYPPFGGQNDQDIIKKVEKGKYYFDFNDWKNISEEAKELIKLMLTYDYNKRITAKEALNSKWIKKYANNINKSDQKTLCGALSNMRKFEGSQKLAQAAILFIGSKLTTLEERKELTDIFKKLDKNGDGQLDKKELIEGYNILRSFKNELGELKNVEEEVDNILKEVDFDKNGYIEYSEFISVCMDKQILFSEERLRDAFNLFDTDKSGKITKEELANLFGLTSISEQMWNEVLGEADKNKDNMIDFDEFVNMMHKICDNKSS
The target of assay [6] is Plasmodium falciparum protein kinase 6 (PK6, PF3D7_1337100) (UniProt Q8IDW1). The assay can be described thus: PfPK6 kinase inhibitors, biochemical, TCAMS library (AID 1159586). Particulars: recombinant PfPK6, Kinase-Glo ATP depletion luminescence.
Sequence of Plasmodium falciparum protein kinase 6 (PK6, PF3D7_1337100) (Q8IDW1 1-305): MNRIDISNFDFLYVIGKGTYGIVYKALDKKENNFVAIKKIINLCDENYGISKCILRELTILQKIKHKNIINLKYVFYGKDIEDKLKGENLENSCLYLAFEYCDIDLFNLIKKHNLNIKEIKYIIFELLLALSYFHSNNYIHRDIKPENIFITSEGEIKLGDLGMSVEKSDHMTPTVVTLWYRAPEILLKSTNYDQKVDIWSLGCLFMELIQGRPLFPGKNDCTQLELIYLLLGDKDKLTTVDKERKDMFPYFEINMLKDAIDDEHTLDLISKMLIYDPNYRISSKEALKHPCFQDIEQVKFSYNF
In assay [7] the target is Protein kinase 7 (PK7), Plasmodium falciparum 3D7 (PF3D7_0213400) (UniProt Q7YTF7). Put plainly: inhibition of Plasmodium PK7 catalytic activity – biochemical, TCAMS antimalarial set, Kinase-Glo luminescence (AID 1159587). Particulars: recombinant PfPK7, Kinase-Glo ATP depletion luminescence.
Sequence of Protein kinase 7 (PK7), Plasmodium falciparum 3D7 (PF3D7_0213400) (Q7YTF7 1-343): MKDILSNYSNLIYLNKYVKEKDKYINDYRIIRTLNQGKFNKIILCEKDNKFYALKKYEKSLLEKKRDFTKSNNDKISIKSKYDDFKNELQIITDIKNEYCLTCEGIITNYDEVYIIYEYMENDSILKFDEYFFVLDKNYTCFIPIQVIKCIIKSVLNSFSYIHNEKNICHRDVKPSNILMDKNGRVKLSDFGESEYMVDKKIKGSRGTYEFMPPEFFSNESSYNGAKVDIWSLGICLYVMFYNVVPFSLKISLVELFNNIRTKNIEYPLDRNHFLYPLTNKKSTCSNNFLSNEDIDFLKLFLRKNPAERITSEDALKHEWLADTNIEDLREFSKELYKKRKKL
For assay [8], the target named is Calcium-dependent protein kinase 4 (Plasmodium falciparum (isolate 3D7)) (UniProt Q8IBS5). Put plainly: PfCDPK4 kinase inhibitors, biochemical, TCAMS library (AID 1159588; cut-off not given, nearly all actives have IC50 up to about 0.91 µM). Particulars: recombinant PfCDPK4, Kinase-Glo ATP depletion luminescence.
Sequence of Calcium-dependent protein kinase 4 (Plasmodium falciparum (isolate 3D7)) (Q8IBS5 whole entry, looked up): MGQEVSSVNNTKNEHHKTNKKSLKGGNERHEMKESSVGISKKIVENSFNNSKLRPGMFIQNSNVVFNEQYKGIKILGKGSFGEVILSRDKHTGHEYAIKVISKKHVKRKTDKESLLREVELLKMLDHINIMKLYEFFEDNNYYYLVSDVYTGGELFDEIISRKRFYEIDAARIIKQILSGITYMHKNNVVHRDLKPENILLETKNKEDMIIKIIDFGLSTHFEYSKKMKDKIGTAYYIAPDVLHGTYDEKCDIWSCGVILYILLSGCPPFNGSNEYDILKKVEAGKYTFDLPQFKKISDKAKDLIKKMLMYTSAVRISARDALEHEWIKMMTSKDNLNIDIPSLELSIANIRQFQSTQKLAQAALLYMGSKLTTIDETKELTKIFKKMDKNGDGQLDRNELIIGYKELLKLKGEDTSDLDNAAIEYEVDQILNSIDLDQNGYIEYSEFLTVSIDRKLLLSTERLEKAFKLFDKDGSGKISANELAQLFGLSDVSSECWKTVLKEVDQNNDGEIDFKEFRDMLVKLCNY

Unmarked numbers belong to inactive results. For some assays here: Measured potencies and affinities stand elsewhere. The source made the active and inactive calls. Unless noted, the rule behind the calls is not given here.

As usually defined, the inhibition is the change of the read-out against control, counted positive when it falls.

Turning to `CCNc1cc(C)nc(Nc2ccc(NC(=O)c3cccs3)cc2)n1`, the results for the growth inhibition in assay [1] and in assay [4] were 50% (active) and 101% (active), respectively. The values for the inhibition in assay [2] and in assay [3] were 21% and 0%, respectively. Besides, the outcome in assay [5], in assay [6], in assay [7] and in assay [8] was inactive.
Consider `N#Cc1ccc2c(c1)CCN(CCC1CCC(NC(=O)c3cc4ccc(Br)cc4[nH]3)CC1)C2` (configuration not stated), for which the growth inhibition is 17% in assay [1] and 103% (active) in assay [4]. The figures for the inhibition in assay [2] and in assay [3] were 12% and -13%, respectively. For the same molecule, the result in assay [5], in assay [6], in assay [7] and in assay [8] was inactive.
For the molecule `CCn1c(-c2nonc2N)nc2c(Cl)ncc(O[C@H](CCN)c3ccccc3F)c21`, the growth inhibition in assay [1] was 88% (active); in assay [4] it was 96% (active). Also, the inhibition in assay [2] is 15%; in assay [3], -2%. Besides, the result in assay [5], in assay [6], in assay [7] and in assay [8] was inactive.
With `CN(C)CCN1CCN(CCCN2c3ccccc3Sc3ccc(C(F)(F)F)cc32)CC1`, the growth inhibition was 61% (active) in assay [1] and 99% (active) in assay [4]. Further, the inhibition is 98% (active) in assay [2] and -2% in assay [3]. For the same molecule, the result in assay [5], in assay [6], in assay [7] and in assay [8] was inactive.

The record behind these values is PubChem BioAssay.
